Bioassay records as filed in PubChem.
FLuc modulator: counter-screen for miR-21 project: firefly luciferase inhibitors or activators; P08659; purified FLuc, Km substrates, luminescence inhibition; Potency, µM (highest dose often 57.5 µM), hits mostly inhibitors; 6.9% of 360,000 active; also: nearly all actives have a fitted effect of over 55% in size
Target sequence (P08659 whole entry, looked up): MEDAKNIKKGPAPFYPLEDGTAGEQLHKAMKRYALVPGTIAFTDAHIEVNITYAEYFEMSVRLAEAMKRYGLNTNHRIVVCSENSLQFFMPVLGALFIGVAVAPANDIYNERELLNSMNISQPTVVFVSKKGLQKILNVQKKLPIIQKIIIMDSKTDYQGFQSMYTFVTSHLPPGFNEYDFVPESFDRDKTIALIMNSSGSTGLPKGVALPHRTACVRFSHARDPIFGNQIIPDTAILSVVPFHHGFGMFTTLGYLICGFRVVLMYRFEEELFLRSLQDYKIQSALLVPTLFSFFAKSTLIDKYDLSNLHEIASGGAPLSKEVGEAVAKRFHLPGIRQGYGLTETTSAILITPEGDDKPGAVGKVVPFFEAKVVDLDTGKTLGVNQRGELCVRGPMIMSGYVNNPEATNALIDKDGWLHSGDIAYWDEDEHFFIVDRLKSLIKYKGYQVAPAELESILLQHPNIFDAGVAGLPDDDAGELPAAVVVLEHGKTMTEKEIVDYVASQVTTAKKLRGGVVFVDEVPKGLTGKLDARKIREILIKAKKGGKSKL
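Purified P. pyralis luciferase (10nM final) with 10uM D-luciferin and 10uM ATP (Km levels) in 50mM Tris acetate pH 7.5, 10mM Mg acetate, 0.01% Tween-20, 0.05% BSA; qHTS 6-point titration, ~60 µM downward; luminescence read.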
NPC1 promoter act: NPC1 promoter activation. 2.4% of 320,000 active. AID 485313. Potency, µM (highest dose often 9.22 µM), actives largely listed as activators. Huh7 NPC1 promoter luciferase reporter, 24 h; also: nearly all actives have a fitted effect of over 60% in size
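In 1536-well qHTS, Huh7 cells harboring an NPC1 promoter–luciferase construct received compound for 24 h; activation was quantified by luminescence following luciferase reagent addition.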
Rab9 promoter act: Rab9 promoter activation | Potency, µM (top dose mostly 9.22 µM), hits mostly activators | Huh7 Rab9 promoter-luciferase reporter, luminescence, 24 h | 2.8% of 320,000 active | AID 485297; also: nearly all actives have a fitted effect of over 60% in size
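Stable Rab9-luc Huh7, 1500 cells/well, 2 h settle; cmpd in DMSO, 24 h, 37 °C/5% CO2; luciferase reagent 10 min RT; luminescence.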
SMN2 splice up: enhancers of SMN2 splice variant expression; HEK293 SMN2-luciferase splicing reporter, luminescence, 30-36 h; Potency, µM (top dose mostly 46.1 µM), usual class: activators; 2.8% of 210,000 active; also: nearly all actives have a fitted effect of over 55% in size
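HEK293 cells carry an SMN2 […]–luciferase reporter in which exon 7 inclusion puts luciferase in frame. Cells were plated 10-12 h before compound addition, then incubated 30-36 h at 37C. ONE-Glo luminescence was read; sodium butyrate at 4.5 mM final served as control.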
ELG1 genotoxic: induces genotoxicity in HEK293T cells with luciferase-tagged ELG1. HEK293T ELG1-luciferase reporter, luminescence, 16 h. Potency, µM (doses to about 46 µM), usual class: activators. 1.3% of 330,000 active. AID 504466; also: nearly all actives have a fitted effect of over 60% in size
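ELG1-luciferase HEK293T cells, 2,000/well; compound pinned in; 16 hr, 37 °C, 5% CO2; ONE-Glo, 30 min RT; luminescence on CCD imager.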
ELG1 DNA repair: inhibitors of ELG1-dependent DNA repair in HEK293T cells. HEK293T ELG1-luciferase reporter, luminescence, 16 h; DNA damage induced by 5-fluorouridine. Potency, µM (top dose mostly 46.1 µM), most hits filed as inhibitors. 2.3% of 330,000 active; also: nearly all actives have a fitted effect of over 55% in size
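Cells (2,000 per well) received 5-fluorouridine plus test compound or DMSO and were incubated 16 hr at 37 °C, 5% CO2. Luciferase activity was read by luminescence 30 min after ONE-Glo addition; signal suppression marked inhibition of damage-induced ELG1 function.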
A number is an active result; i = inactive; ? = inconclusive; nt = no result shown; [ ] = dose if it differs, or a comment. Rows were chosen to be rich in hits. Some 9.2% of all compounds tested hit in one or more screens of this group. Calls follow the shape of the dose curve; as a rule, active = well fitted curve in the direction sought with a large enough effect; inconclusive = small, poorly fitted or top-dose-only effect, or another doubt; inactive = no such curve, though single readings can be large; an effect the other way counts as inactive or inconclusive.

SMILES	FLuc modulator	NPC1 promoter act	Rab9 promoter act	SMN2 splice up	ELG1 genotoxic	ELG1 DNA repair
Cc1ccc(C)c(NC(=O)c2cnn3ccccc23)c1	?	i	i	i	?	?
Cc1ccc(/C=N/NC(=O)c2ccc3ccccc3c2)s1	26.9µM	i	i	nt	?	i
CC(=O)Nc1ccc(S(=O)(=O)N/N=C/c2cccnc2)cc1	i	i	i	nt	i	i
Cc1[nH][nH]c(=O)c1C(c1ccc(-c2cccc(C(=O)O)c2)o1)c1c(C)[nH][nH]c1=O	15.1µM	i	?	nt	i	i
CC(C)(C)c1ccc(NC(=O)C(=O)C2C(=O)Nc3ccccc32)cc1 (stereo not given)	12µM	i	i	i	i	i
CC(C)(C)c1csc(NC(=O)C2=COCCO2)n1	9.5µM	3.2µM	2.5µM	nt	?	?
C=CC(=O)Nc1sc2c(c1C(N)=O)CCCC2	?	i	i	nt	i	?
CC(C)=CCC[C@](C)(O)C1CC=C(C)CC1 (stereo not given in full)	nt	nt	nt	i	nt	nt
COc1ccc(NC(=O)CC(C)NCCCN2CCCC2=O)cc1 (stereo not given)	i	i	i	nt	i	i
CCOC(=O)c1cc(C)n(CC2CCC(C(=O)Nc3cccc(C)c3)CC2)c1C (stereo not given)	i	nt	nt	nt	nt	nt
CCCc1ccc2oc(C(=O)N3CCC(COC)C3)c(C)c2c1 (stereo not given)	12µM	2.8µM	2.8µM	nt	?	?
O=c1oc2ccccc2cc1-c1nnc(NCc2ccco2)s1	2.7µM	1.1µM	0.71µM	11µM	?	?
O=C(/C=C\Nc1cccc(F)c1)c1cccs1	0.849µM	3.98µM	3.98µM	6.31µM	?	?
CCOC(=O)c1cc(-c2ccc(OC)cc2)nc2c1c(C)nn2CCC(N)=S	i	i	i	i	i	12µM
CCCN(CCC)S(=O)(=O)c1ccc(C(=O)Nc2nnc(COC)o2)cc1	?	i	i	i	i	18µM
Cc1cccc(/C=N/NC(=O)Cc2ccc(Cl)cc2)c1O	i	i	i	nt	?	?
C#CCn1cc(/C=N/NC(=O)COc2cccc3cccnc23)c2ccccc21	i	i	i	i	i	i
O=C(Nc1nccs1)C1Cc2ccccc2CN1S(=O)(=O)c1ccc(F)cc1 (stereo not given)	23.9µM	?	?	11.2µM	?	?
CCc1ccc(C(=O)COC(=O)c2nn(C)c(=O)c3ccccc23)cc1	19µM	i	i	i	i	i
CCOc1ccc(OCC)c(NS(=O)(=O)c2ccc3c(c2)CCCN3C(C)=O)c1	i	nt	nt	nt	nt	nt
COc1ccc(C)cc1-n1nnnc1SCn1nnc2ccccc2c1=O	i	i	i	i	i	5.8µM
CCc1ccc(OCC(=O)N(Cc2ccc(Cl)cc2)C2CCS(=O)(=O)C2)cc1 (stereo not given)	i	nt	nt	i	nt	nt
COc1ccc(NC(=O)c2sc(SC)nc2N)cc1	12µM	?	?	13µM	18µM	?
Cc1ccc(CCNC(=O)c2ccc3nc(N4CCC(C)CC4)sc3c2)cc1	i	nt	nt	i	nt	nt
COc1ccc(C(=O)NCC(=O)OCC(=O)NCCC2=CCCCC2)cc1	i	i	i	i	i	i
SMILES	FLuc modulator	NPC1 promoter act	Rab9 promoter act	SMN2 splice up	ELG1 genotoxic	ELG1 DNA repair
Cc1cc(NC(=O)c2ccccc2Cl)no1	15µM	?	4µM	?	?	?
COc1ccc(NC(=O)c2ccccc2)cc1	?	3.5µM	1.8µM	nt	?	?
CC(C)(C)n1cnc2cc(NC(=O)c3ccc(Cl)cc3)ccc21	4.78µM	0.562µM	0.501µM	nt	2.91µM	?
CC(=O)c1ccc(S(=O)(=O)NC2CC(=O)N(c3ccc(C)c(C)c3)C2)cc1 (stereo not given)	i	i	i	nt	i	i
Cn1c(=O)c2c(nc(SCC(=O)Nc3ccccc3F)n2Cc2ccccc2F)n(C)c1=O	i	nt	nt	i	nt	nt
C=CCc1ccccc1OCC(O)CN1C(=O)c2ccccc2C1=O (stereo not given)	i	i	i	nt	i	i
CC(C)(C)OC(=O)NCC1CCC(C(=O)NC[C@H](CC(=O)O)c2ccc(Cl)cc2)CC1 (stereo not given in full)	i	i	i	nt	i	i
COCCNC(=O)c1ccccc1NC(=O)c1cc(OC)cc(OC)c1	i	i	i	i	i	?
COc1ccc(NC(=O)c2ccc(C)cc2)cc1	2.7µM	0.4µM	0.45µM	nt	2.1µM	?
Cc1ccc(OCc2cc(C(=O)N3CCC(c4ccccc4Cl)C3)no2)cc1C (stereo not given)	27µM	?	?	nt	?	?
Cc1cc(C)cc(NC(=O)C2CCCN(S(=O)(=O)c3cccc4nsnc34)C2)c1 (stereo not given)	i	nt	nt	i	nt	nt
CCOc1ccc(NC(=O)C(CC)n2nc(-c3ccc(C)c(C)c3)ccc2=O)cc1 (stereo not given)	i	nt	nt	nt	nt	nt
O=S(=O)(c1ccc(Cl)cc1)c1nc(-c2ccco2)oc1SCc1ccccc1F	i	nt	nt	i	nt	nt
O=S(=O)(c1ccc(Cl)cc1)c1nc(-c2cccs2)oc1SCc1ccccc1F	i	nt	nt	i	nt	nt
Cc1ccc(CNC(=O)Cn2ccn(-c3cccc(Cl)c3)c(=O)c2=O)cc1	i	nt	nt	nt	nt	nt
COc1ccc(CNC(=O)c2cnn3c(C)c(Cc4ccc(F)cc4)c(C)nc23)cc1	i	nt	nt	nt	nt	nt
CC(=O)Oc1ccc2nc(-c3cccs3)oc(=O)c2c1	?	i	i	i	i	i
CCOc1cccc(-c2nnc3sc(-c4cccs4)nn23)c1	i	i	i	i	i	i
COc1cc(C(=O)NCCC(=O)NC(C)CCc2ccccc2)cc(OC)c1OC (stereo not given)	i	i	i	nt	i	i
Cc1ccc(NC(=O)c2sc3nc(CCl)[nH]c(=O)c3c2C)c(C)c1	9.5µM	i	?	?	?	?
CCc1ccc(S(=O)(=O)Nc2cccc(-c3ccc(N4CCCCC4)nn3)c2)s1	2.7µM	nt	nt	nt	nt	nt
COc1ccc2c(c1)c1c(C)c3cnccc3c(C)c1n2CCCN	nt	nt	nt	i[9.22 µM]	nt	nt
CCCSc1nnc2c(n1)OC(c1ccc(Br)s1)Nc1ccccc1-2 (stereo not given)	?	nt	nt	i	nt	nt
COc1ccccc1OCCCOc1ccc(C)cc1Br	4.8µM	?	?	?	18µM	?
O=C(Cn1c(-c2cccs2)cc2ccccc21)N1CCN(c2ccccc2F)CC1	i	nt	nt	nt	nt	nt
SMILES	FLuc modulator	NPC1 promoter act	Rab9 promoter act	SMN2 splice up	ELG1 genotoxic	ELG1 DNA repair
Cc1ccc(-c2csc(NC(=O)C3=COCCO3)n2)cc1	15µM	?	2.8µM	14µM	?	?
COC(=O)CCCC(=O)N1CCCC(CCC(=O)NCc2ccc(F)c(F)c2)C1 (stereo not given)	16.9µM	i	i	nt	?	i
c1ccc2c(c1)CC/C2=N/Nc1nc2ccccc2[nH]1	6.7µM	?	2.5µM	11µM	?	?
CC1(OC(=O)C2CCCC2)C(=O)C=C2C=C(c3ccsc3)N(c3cccc(C#N)c3)C=C2C1=O (stereo not given)	nt	nt	nt	i[9.22 µM]	nt	nt
O=C(NCc1ccco1)c1sc2cc(Cl)ccc2c1Cl	?	i	i	?	i	?
COc1cccc(-c2nn(C)c3sc(C(=O)N4CCN(c5cccc(C(F)(F)F)c5)CC4)cc23)c1	i	nt	nt	i	nt	nt
Cc1ccc2oc(-c3ccco3)cc(=O)c2c1	9.5µM	?	2.8µM	?	21µM	?
CSCc1c(C(=O)OCC(=O)NC2CCCCC2)oc2ccccc12	i	i	i	nt	i	i
COc1cc(Cl)ccc1OCc1cc(C(=O)NCC(C)(C)N2CCOCC2)no1	15µM	i	i	nt	i	?
